High-throughput results deposited in PubChem by SRMLSC.
Shown are actives, neighbours in structure and some others; about 6.8% of the full set was active somewhere.
MK inhibit: S. pneumoniae mevalonate kinase inhibition; purified MK, PK/LDH-coupled NADH absorbance 340 nm; inhibition, % at 10 µM; actives 0.48% (n = 65,000); AID 555;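 active = ranked among the strongest by inhibition in the single 10 µM screen, a fixed top-ranked set picked for dose follow-up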
A340 absorber: absorbance at 340 nm | compound absorbance at 340 nm, fold over control | fold change at 10 µM | 65,000 tested, under 10 active;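 active = at 10 µM dose, initial 340 nm absorbance at least 2 fold that of control wells; inactive = change under 2 fold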;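 also: initial absorbance extrapolated from kinetic A340 decline of NADH oxidation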
Spn DPM-DC inh: S. pneumoniae DPM-DC inhibition; purified DPM-DC, PK/LDH coupled NADH fluorescence; calls only at 10 µM; actives 0.49% (n = 65,000);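 active = the 320 compounds with the highest percent inhibition in the single-dose primary screen, excluding strongly autofluorescent ones, cut at about 32% in these data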;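 also: kinetic rate of NADH fluorescence loss reporting ADP formed by the decarboxylase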
Spn PMK inh: blocks S. pneumoniae phosphomevalonate kinase; purified PMK, PK/LDH-coupled NADH absorbance 340 nm; inhibition, % at 10 µM; actives 0.49% (n = 65,000); AID 539;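 active = top-ranked compounds by inhibition in the single 10 µM screen, taking a fixed number of the strongest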;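 also: 0% = full reaction with DMSO carrier and 100% = background rate without enzyme reaction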
NADH enzymes: inhibition of NAD/NADH coupling enzymes, library profiling; actives 0.02% (n = 65,000); coupled PK/LDH NADH assays, four targets; AID 774; IC50, µM (highest dose often 10 µM), for the others: top-dose inhibition;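 active = single-dose screening hits from any of four coupled enzyme assays that gave an IC50 when retested across doses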;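 also: the DPM-DC format reads NADH fluorescence rather than 340 nm absorbance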
Fluor 339 460: intrinsic fluorescence of library compounds, ex339/em460 – biochemical, MLSMR library, data from DPM-DC assay, artefact control, profiling panel; actives 5.5% (n = 65,000); compound autofluorescence, ex339/em460 nm, NADH buffer; active compounds read high; 1 = no-compound wells, NADH background; fluorescence fold increase at 10 µM;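 active = at 10 µM, mean starting fluorescence two-fold or more over control wells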;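 also: signal is the first read of a kinetic run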
* marks the source's active call; other numbers are inactive results; i = inactive; . = no result shown; + = active, no number.

SMILES	MK inhibit	A340 absorber	Spn DPM-DC inh	Spn PMK inh	NADH enzymes	Fluor 339 460
NC(=O)c1nn(-c2ccccc2)nc1NC(=O)CN1CCCCC1	0	1	i	5	2%	1.4
COC(=O)c1[nH]c2ccc(C)cc2c1NC(=O)CCN1CCN(C2CCCCC2)CC1	3	1.1	i	2	6%	2.9*
O=C(Nc1ccncc1)c1cc2ccccc2oc1=O	9	1.1	i	4	4%	1.1
CCc1ccc(-c2cn3nc(C)c(C)nc3n2)cc1	8	1.1	.	0	4%	2.3*
Cc1ccc(-c2nnc(-c3ccc(Br)cc3)o2)o1	6	1	.	6	2%	3.4*
CC(NC(=O)C1CCCCC1)C(c1cccs1)N1CCN(C)CC1 (stereo not given)	8	1	i	0	3%	1.1
Cc1cc(OCc2nn[nH]n2)c2c(C)c(CC(=O)O)c(=O)oc2c1	0	1.1	.	6	3%	3.9*
O=C(Cn1nc(C(F)(F)F)c2c1CCCC2)Nc1ccc2c(c1)OCO2	0	1	i	16	5%	1
Cc1ccc2oc(C(=O)Nc3c(C)n(C)n(-c4ccccc4)c3=O)c(C)c2c1	10	1	i	7	3%	1.1
CCOCCCn1c(=N)c(C(N)=S)cc2c(=O)n3cccc(C)c3nc21	4	1.2	i	1	9%	1.9
COc1ccc(C(=O)CSc2nc3nc(C)cc(C)c3c(=O)[nH]2)cc1OC	0	1.1	i	5	2%	1.2
Cc1ccc2[nH]c3c(NCCCN4CCCC4=O)ncnc3c2c1	7	1.1	.	10	9%	3.8*
N#Cc1c(-c2ccccc2)cc(C2CC2)nc1N	1	1.1	.	3	2%	3.6*
Cc1ccc2nc(Nc3nc(=O)c4ccccc4n3C)nc(C)c2c1	10	1	i	4	5%	1.2
CC(C)n1nnnc1SCC(=O)Nc1ccccc1N1CCOCC1	2	1	i	+	5%	1
CC(C)n1c(-c2ccc(N(C)C)cc2)nc2ccccc21	9	1	.	9	9%	3.8*
CCc1cc(C(=O)Cc2ccc(F)cc2)c(O)cc1O	6	1.1	i	4	4%	1
CCCCC(=O)Nc1ccccc1C#N	13	1	i	10	9%	1.1
Cc1cc(C)n2cc(CSc3nnnn3-c3ccccc3C)nc2n1	4	1	i	17	7%	2.1*
COC(=O)c1cc2c(=O)n3ccccc3nc2n(Cc2cccnc2)c1=N	6	1.1	.	2	4%	3.7*
COCCn1cc(C(=O)NCc2cccs2)c2c3ccccc3n(C)c2c1=O	11	1	i	15	15%	3.5*
C=CCNc1nc(N2CCCC2)nc2ccccc12	14	1.1	+	6	19%	2.7*
CC(c1nnc(SCC(=O)NC(=O)NCc2ccco2)n1-c1ccc(Cl)cc1)N(C)C (stereo not given)	2	1	i	13	5%	1.1
Cc1cc(C)c(C#N)c(SCC(=O)N2CCCCC2)n1	0	1.1	i	0	1%	1.1
CCCN1C(=O)c2ccccc2NC1c1ccc(OC)cc1OC (stereo not given)	3	1.1	.	20	12%	5.1*
COCCn1c(=S)[nH]c2cc(C(=O)N3CCN(c4ccc(F)cc4)CC3)ccc2c1=O	4	1	i	12	5%	1
COc1ccc2oc(=O)cc(C)c2c1	0	1	i	16	5%	2.6*
CCN(CCO)Cc1cc(=O)oc2c(C)c(C)ccc12	4	1.1	i	0	1%	1.2
COc1ccc(-c2ccc(-c3noc(-c4ccccc4C)n3)c(OC)n2)cc1	0	1.2	.	3	2%	3.8*
CCCN(C(=O)c1ccccc1N)c1c(C)n(C)n(-c2ccccc2)c1=O	2	1	i	29*	10%	1.1
